The text below walks through data of PubChem BioAssay.

Structures are written as SMILES. Values without a mark were called inactive. For some of these results: Results with a measured potency or affinity are listed apart. The source made the active and inactive calls. Unless noted, the rule behind the calls is not given here.

Assay [1] can be described thus: antimalarial activity against Dd2 strain (AID 2302;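 active = growth inhibition above 50% at the single 2 µM test dose, taken to imply half-maximal potency below 2 µM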;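 note: 0% = DMSO untreated growth and 100% = chloroquine plus artemisinin killed control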). Particulars: P. falciparum Dd2 in RBCs, LDH growth readout, 72 h; at 2 µM; stronger effect = higher value.
A short description of assay [2]: HepG2 cytotoxicity, primary screen, cytotoxicity control for P. falciparum antimalarial project, cell-based, ATP luminescence (AID 2303;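 active = inhibition above 50%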;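 note: 0% = DMSO wells and 100% = digitonin-killed cells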). Conditions: HepG2 viability, 24-48 h, at 10 µM, stronger effect = higher value.
The target of assay [3] is L-lactate dehydrogenase (Plasmodium falciparum (isolate CDC / Honduras)) (UniProt Q27743). The assay can be described thus: PfLDH activity inhibition – cell lysate, 3D7 strain, counter-screen for P. falciparum growth inhibition project (AID 2304).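 Note: 0% = vehicle and 100% = reference inhibitor.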 Conditions: P. falciparum 3D7 crude extract, LDH APAD/NBT absorbance; at 2 µM; stronger effect = higher value. A general note: The purpose of a counterscreen is to sort out artefacts and off-target activity.

Assay [4] in a line: inhibition of 3D7 malaria parasite growth – strain 3D7 (AID 2306).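 Note: 0% = DMSO wells and 100% = chloroquine plus artemisinin control wells.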 Particulars: P. falciparum 3D7 erythrocytic growth, LDH absorbance, 72 h; at 2 µM; stronger effect = higher value.
Assay [5] concerns the target Calcium-dependent protein kinase 1 (Plasmodium falciparum (isolate 3D7)) (UniProt P62344). The assay can be described thus: PfCDPK1 kinase inhibitors, biochemical, TCAMS library (AID 1159585; cut-off not given, nearly all actives have IC50 up to about 0.98 µM;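 note: inhibitors leave more ATP so luminescence rises with inhibition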). Particulars: recombinant PfCDPK1, Kinase-Glo ATP depletion luminescence.
Assay [6] deals with Plasmodium falciparum protein kinase 6 (PK6, PF3D7_1337100) (UniProt Q8IDW1). The assay can be described thus: PfPK6 kinase inhibitors, biochemical, TCAMS library (AID 1159586). Conditions: recombinant PfPK6, Kinase-Glo ATP depletion luminescence. On the technique in general: In Kinase-Glo more light means more ATP remaining.
For assay [7], the target named is Protein kinase 7 (PK7), Plasmodium falciparum 3D7 (PF3D7_0213400) (UniProt Q7YTF7). The experiment in a line: inhibition of Plasmodium PK7 catalytic activity – biochemical, TCAMS antimalarial set, Kinase-Glo luminescence (AID 1159587). Conditions: recombinant PfPK7, Kinase-Glo ATP depletion luminescence.
Assay [8] concerns the target Calcium-dependent protein kinase 4 (Plasmodium falciparum (isolate 3D7)) (UniProt Q8IBS5). The assay can be described thus: PfCDPK4 kinase inhibitors, biochemical, TCAMS library (AID 1159588; cut-off not given, nearly all actives have IC50 up to about 0.91 µM). Conditions: recombinant PfCDPK4, Kinase-Glo ATP depletion luminescence.

Sequence of Calcium-dependent protein kinase 4 (Plasmodium falciparum (isolate 3D7)) (Q8IBS5 whole entry, looked up): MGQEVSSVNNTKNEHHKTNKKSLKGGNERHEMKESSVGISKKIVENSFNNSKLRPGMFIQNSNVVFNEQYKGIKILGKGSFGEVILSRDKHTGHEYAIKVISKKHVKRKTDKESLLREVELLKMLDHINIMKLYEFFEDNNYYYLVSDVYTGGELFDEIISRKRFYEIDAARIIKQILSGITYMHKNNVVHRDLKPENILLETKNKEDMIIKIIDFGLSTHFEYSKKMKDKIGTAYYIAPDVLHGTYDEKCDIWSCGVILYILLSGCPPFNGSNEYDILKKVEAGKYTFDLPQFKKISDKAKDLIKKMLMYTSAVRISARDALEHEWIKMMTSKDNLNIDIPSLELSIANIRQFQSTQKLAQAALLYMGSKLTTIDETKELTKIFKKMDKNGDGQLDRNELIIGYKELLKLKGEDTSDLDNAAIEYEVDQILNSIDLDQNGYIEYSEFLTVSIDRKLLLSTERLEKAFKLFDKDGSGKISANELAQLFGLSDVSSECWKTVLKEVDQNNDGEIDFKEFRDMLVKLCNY
Sequence of L-lactate dehydrogenase (Plasmodium falciparum (isolate CDC / Honduras)) (Q27743 whole entry, looked up): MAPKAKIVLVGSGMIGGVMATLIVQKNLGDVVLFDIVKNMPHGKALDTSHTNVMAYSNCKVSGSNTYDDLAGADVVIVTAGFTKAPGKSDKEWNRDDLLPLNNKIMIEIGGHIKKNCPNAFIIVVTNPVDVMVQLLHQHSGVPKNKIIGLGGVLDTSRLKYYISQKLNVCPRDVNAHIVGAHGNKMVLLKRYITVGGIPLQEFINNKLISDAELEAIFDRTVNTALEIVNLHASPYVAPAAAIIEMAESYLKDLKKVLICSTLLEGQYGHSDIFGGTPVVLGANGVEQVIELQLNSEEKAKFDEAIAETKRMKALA
Sequence of Calcium-dependent protein kinase 1 (Plasmodium falciparum (isolate 3D7)) (P62344 whole entry, looked up): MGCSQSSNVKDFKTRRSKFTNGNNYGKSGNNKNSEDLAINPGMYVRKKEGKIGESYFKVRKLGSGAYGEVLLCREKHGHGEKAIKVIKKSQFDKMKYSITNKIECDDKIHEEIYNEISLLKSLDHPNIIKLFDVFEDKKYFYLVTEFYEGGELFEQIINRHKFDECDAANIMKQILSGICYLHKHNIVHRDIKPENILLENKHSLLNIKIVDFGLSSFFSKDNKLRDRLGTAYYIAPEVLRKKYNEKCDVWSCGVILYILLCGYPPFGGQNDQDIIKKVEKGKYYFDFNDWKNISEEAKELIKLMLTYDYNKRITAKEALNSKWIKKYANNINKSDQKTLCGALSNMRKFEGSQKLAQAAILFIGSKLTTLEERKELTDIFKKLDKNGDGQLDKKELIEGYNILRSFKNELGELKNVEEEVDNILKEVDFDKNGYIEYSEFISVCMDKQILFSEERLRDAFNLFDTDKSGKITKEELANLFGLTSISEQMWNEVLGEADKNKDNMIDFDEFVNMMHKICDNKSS
Sequence of Plasmodium falciparum protein kinase 6 (PK6, PF3D7_1337100) (Q8IDW1 1-305): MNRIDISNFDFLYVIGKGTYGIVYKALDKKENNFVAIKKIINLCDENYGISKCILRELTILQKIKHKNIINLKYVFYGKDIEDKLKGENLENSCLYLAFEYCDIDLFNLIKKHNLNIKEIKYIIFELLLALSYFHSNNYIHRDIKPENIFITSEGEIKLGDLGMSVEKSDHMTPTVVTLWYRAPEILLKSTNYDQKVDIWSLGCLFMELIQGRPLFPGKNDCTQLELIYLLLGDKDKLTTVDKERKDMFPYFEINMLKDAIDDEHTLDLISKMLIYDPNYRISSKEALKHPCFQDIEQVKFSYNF
Sequence of Protein kinase 7 (PK7), Plasmodium falciparum 3D7 (PF3D7_0213400) (Q7YTF7 1-343): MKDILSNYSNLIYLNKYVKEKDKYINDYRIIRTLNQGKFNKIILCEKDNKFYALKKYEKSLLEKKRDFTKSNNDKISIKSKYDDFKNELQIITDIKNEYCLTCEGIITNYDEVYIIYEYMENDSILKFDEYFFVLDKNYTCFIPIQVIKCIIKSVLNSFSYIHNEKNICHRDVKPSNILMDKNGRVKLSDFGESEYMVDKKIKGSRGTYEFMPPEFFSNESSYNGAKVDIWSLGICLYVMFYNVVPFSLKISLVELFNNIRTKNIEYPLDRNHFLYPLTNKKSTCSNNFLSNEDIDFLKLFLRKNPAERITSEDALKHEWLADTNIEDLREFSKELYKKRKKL

`COc1ccc(CCn2c(=N)c(C(=O)NC3CCCC3)cc3c(=O)n4ccccc4nc32)cc1`: the results for the growth inhibition in assay [1] and in assay [4] were 34% and 99% (active), respectively. The inhibition was 11% in assay [2] and 1% in assay [3]. Also, the outcome in assay [5], in assay [6], in assay [7] and in assay [8] was inactive.
Take `Cc1cccc2[nH]c(-c3cccc(-c4cccc(CN5CCN(c6ccncc6)CC5)c4)c3)nc12`: the growth inhibition in assay [1] was 96% (active); in assay [4] it was 102% (active). The inhibition in assay [2] is 47%; in assay [3] it was -5%. Also, the result in assay [5], in assay [6], in assay [7] and in assay [8] was inactive.
Turning to `C[C@H](Nc1c(Nc2ccc3[nH]ccc3c2)c(=O)c1=O)C1CCCCC1`, the growth inhibition in assay [1] was 11%; in assay [4], 96% (active). Besides, the inhibition in assay [2] was 7%; in assay [3] it was 6%. Moreover, the result in assay [5], in assay [6], in assay [7] and in assay [8] was inactive.
Take `CC(C)CCN1CCCN(Cc2cccc(C(=O)Nc3ccc(C(C)(C)C)cc3)c2)CC1`: the figures for the growth inhibition in assay [1] and in assay [4] were 1% and 85% (active), respectively. Further, the inhibition in assay [2] was 33%; in assay [3] it was -5%. In addition, the outcome in assay [5], in assay [6], in assay [7] and in assay [8] was inactive.
On to `CCOc1cc(CC)ccc1C1CCN(CCCCNC(=O)c2ccc(NC(=O)c3ccc(C#N)cc3)cc2)CC1`, for which the growth inhibition in assay [1] was 50% (active); in assay [4] it was 91% (active). The results for the inhibition in assay [2] and in assay [3] were 55% (active) and -1%, respectively. Moreover, the result in assay [5], in assay [6], in assay [7] and in assay [8] was inactive.
As to `CCCc1cc(NC2CCN(C)CC2)nc(Nc2ccc(C)cc2)n1`, the growth inhibition is 20% in assay [1] and 101% (active) in assay [4]. Further, the inhibition was 25% in assay [2] and -1% in assay [3]. For the same compound, the result in assay [5], in assay [6], in assay [7] and in assay [8] was inactive.
For `OCc1c(Cl)cc(Cl)cc1CNCCCNc1nc2ccccc2[nH]1`, the growth inhibition is 2% in assay [1] and 102% (active) in assay [4]. Besides, the inhibition was -6% in assay [2] and -2% in assay [3]. The outcome in assay [5], in assay [6], in assay [7] and in assay [8] was inactive.
`COC(=O)c1cccc(CNCc2ccc(-c3ccc(-c4nc5ccc(F)cc5[nH]4)s3)cc2)c1`: the growth inhibition in assay [1] is 82% (active); in assay [4], 101% (active). Also, the inhibition in assay [2] is 4%; in assay [3], 7%. For the same compound, the outcome in assay [5], in assay [6], in assay [7] and in assay [8] was inactive.
On to `COc1ccc(CN2CCC(N3CC(c4ccccc4)(c4ccccc4)OCC3=O)C2)c(O)c1` (stereo not given), for which the growth inhibition is 27% in assay [1] and 96% (active) in assay [4]. In addition, the inhibition in assay [2] was 10%; in assay [3], 3%. The outcome in assay [5], in assay [6], in assay [7] and in assay [8] was inactive.
Take `NC(CC1CC(=O)N1CC(=O)O)C(=O)O` (stereo not given): the growth inhibition in assay [1] is -3%; in assay [4], 95% (active). In addition, the inhibition was 56% (active) in assay [2] and -5% in assay [3]. Further, the result in assay [5], in assay [6], in assay [7] and in assay [8] was inactive.
As to `O=C(/C=C/c1ccc(I)cc1)NCCCCCN1CCC(c2c[nH]c3ccccc23)CC1`, the growth inhibition in assay [1] is 2%; in assay [4], 95% (active). Moreover, the inhibition in assay [2] was 43%; in assay [3], -4%. Also, the result in assay [5], in assay [6], in assay [7] and in assay [8] was inactive.
Take `CNc1ccc(CNCc2ccc(-c3ccc(-c4nc5ccc(C(F)(F)F)cc5[nH]4)cc3)cc2)cc1`: the growth inhibition in assay [1] is 98% (active); in assay [4], 101% (active). For the same compound, the inhibition in assay [2] was 53% (active); in assay [3], -3%. Moreover, the result in assay [5], in assay [6], in assay [7] and in assay [8] was inactive.
As to `CNC(=O)c1cnc(Nc2ccc(N3CCOCC3)cc2)nc1Nc1cccc(OC)c1`, the growth inhibition in assay [1] was 41%; in assay [4], 96% (active). Also, the inhibition in assay [2] was 2%; in assay [3] it was -2%. Moreover, the outcome in assay [5], in assay [6], in assay [7] and in assay [8] was inactive.
In the case of `CCCCCCn1c(Sc2ccc(C#N)c([N+](=O)[O-])c2)nnc1-c1ccc(OC)cc1`, the growth inhibition in assay [1] is 51% (active); in assay [4], 95% (active). The inhibition in assay [2] is 19%; in assay [3] it was 2%. For the same compound, the outcome in assay [5], in assay [6], in assay [7] and in assay [8] was inactive.
`CCCCCCN1CCC(NCc2cccc(-n3ccnc3)c2)CC1`: the growth inhibition in assay [1] was 101% (active); in assay [4], 103% (active). The inhibition was 3% in assay [2] and 5% in assay [3]. The outcome in assay [5], in assay [6], in assay [7] and in assay [8] was inactive.
For the compound `Cc1nc(N2CCC(C)CC2)c2c3c(sc2n1)CCCC3`, the growth inhibition in assay [1] is 39%; in assay [4], 93% (active). Also, the inhibition was 13% in assay [2] and 1% in assay [3]. In addition, the result in assay [5], in assay [6], in assay [7] and in assay [8] was inactive.
With `COc1ccc(Cn2c(=O)[nH]c3cc(C(=O)NC4CCN(Cc5ccccc5)CC4)ccc3c2=O)cc1`, the results for the growth inhibition in assay [1] and in assay [4] were 45% and 97% (active), respectively. The inhibition in assay [2] is 10%; in assay [3], -7%. Besides, the result in assay [5], in assay [6], in assay [7] and in assay [8] was inactive.
With `Cc1cccc(C(=O)NC(NC(=S)Nc2cc(Cl)ccc2Cl)C(Cl)(Cl)Cl)c1` (stereo not given), the growth inhibition in assay [1] was 61% (active); in assay [4], 94% (active). For the same compound, the inhibition in assay [2] was -8%; in assay [3] it was 1%. Moreover, the outcome in assay [5], in assay [6], in assay [7] and in assay [8] was inactive.
In the case of `O=C(NCCc1ccc(Cl)c(Cl)c1)C1CCCN(C(=O)c2ccc(O)c(-c3ccc(Cl)c(Cl)c3)c2)C1` (stereo not given), the growth inhibition is 65% (active) in assay [1] and 96% (active) in assay [4]. Further, the inhibition was -9% in assay [2] and -3% in assay [3]. For the same compound, the result in assay [5], in assay [6], in assay [7] and in assay [8] was inactive.
For the compound `O=C(Nc1cccc(C(F)(F)F)c1)c1cccc(S(=O)(=O)NCC2CCN(CC3CCCCC3)CC2)c1`, the results for the growth inhibition in assay [1] and in assay [4] were 5% and 97% (active), respectively. Also, the inhibition in assay [2] was 27%; in assay [3], 0%. The outcome in assay [5], in assay [6], in assay [7] and in assay [8] was inactive.

Usually inhibition stands for the relative decrease from the control value, in per cent.
